# Sampled rows, rich in hits. Any-hit rate of the full collection: about 2.2%.
# SMARCA2 activ = SMARCA2 (BRM) function activators, primary screen, cell-based, luminescence, high throughput | MG213 cells, MMTV-luciferase reporter, dexamethasone, overnight | activation, % at 9.1 µM | AID 652017, 2013 | actives 1% (n = 370,000); in the data active = activation above about 7.8%;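 also: 0% = vehicle wells and 100% = reference activator wells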
# FXN GAA850 act = FXN promoter activators, primary screen, cell-based, luciferase luminescence, HEK293 lucGAA850. HEK293 lucGAA850 FXN promoter luciferase reporter, 24 h; percent of 10 µM SAHA response. activation, % at 6 µM. actives 0.56% (n = 360,000). AID 540364, 2011;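 active = activation above the average of all compounds screened plus 3 SD, cutoff fixed separately per campaign, cut at about 7.5% in these data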;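 also: 0% = DMSO wells and 100% = 10 µM SAHA wells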
# Hsp70 activator = Hsp70 transcriptional activators, primary screen, cell-based, HeLa, Hsp70 promoter luciferase, luminescence, 10 µM | HeLa Hsp70 promoter luciferase reporter; scaled: vehicle 0, proteasome-inhibitor control 100% | activation, % at 10 µM | actives 0.04% (n = 200,000);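 active = activation above the mean across all tested compounds plus 3 SD, cutoff set per campaign, cut at about 5.5% in these data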;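 also: 100% = MG132 at 30 µM as the positive control and 0% = DMSO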
# GalR3 antag = GalR3 antagonists in HEK293 cells, primary screen, cell-based, fluorescence readout | HEK293 GalR3-CNG cAMP membrane potential fluorescence; galR3 body fused to GalR1 C-terminus | inhibition, % at 3 µM | actives 0.44% (n = 360,000) | AID 651719, 2012;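 active = inhibition above the screen-wide average plus 3 SD, cut at about 13% in these data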;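 also: forskolin and galanin both at EC90 stimulate the cells; cAMP rise reported by CNG channel membrane potential dye signal; 0% = forskolin plus galanin with DMSO and 100% = forskolin alone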
# Target sequence (O60755 1-299 limits assumed): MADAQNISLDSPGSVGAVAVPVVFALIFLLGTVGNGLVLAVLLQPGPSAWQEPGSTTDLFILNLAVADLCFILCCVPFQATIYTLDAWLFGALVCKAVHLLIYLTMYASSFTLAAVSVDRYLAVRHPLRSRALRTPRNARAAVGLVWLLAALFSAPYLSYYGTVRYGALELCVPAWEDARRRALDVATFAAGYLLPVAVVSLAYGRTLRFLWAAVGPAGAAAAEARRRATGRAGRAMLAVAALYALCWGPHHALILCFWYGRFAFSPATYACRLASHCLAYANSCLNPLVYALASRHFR
# HIF act = HIF pathway transcriptional activators, primary screen, cell-based, U2OS HRE-luciferase, luminescence; U2OS HRE-luciferase reporter; normalized: DMSO 0%, desferrioxamine 100%; activation, % at 7.5 µM (by protocol); actives 0.32% (n = 300,000);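 active = mean activation of at least 10% of the iron chelator positive control signal, with at least half of replicates also reaching 10%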
# SMARCA2 conf = SMARCA2 (BRM) function activators, confirmation, cell-based, luminescence, triplicate. shares compounds with SMARCA2 activ. MG213 cells, MMTV-luciferase with dexamethasone, overnight; MG213 cells expressing E1A, Rb sequestered; DMSO wells 0%, reference activator 100%. activation, % at 9.1 µM. actives 30% (n = 3,500). AID 652260, 2013;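 active = activation above its plate's cutoff, the mean activation of tested wells plus 3 SD, cut at about 7.9% in these data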
# GAL4-VP16 Luc = GAL4-VP16 luciferase reporter activation, counter-screen for SMARCA2 (BRM) activator project, cell-based, pG5luc, luminescence, high throughput; shares compounds with SMARCA2 activ; HEK293 GAL4-VP16 pG5luc reporter; scaled: DMSO wells 0%, SAHA wells 100%; activation, % at 9.1 µM; actives 41% (n = 3,500); AID 686939, 2013;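 active = activation above the solvent-only control well mean plus 3 SD, averaged across control plates, cut at about 5.2% in these data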
# Active calls of the source: *; · = no result shown.
SMILES,SMARCA2 activ,FXN GAA850 act,Hsp70 activator,GalR3 antag,HIF act,SMARCA2 conf,GAL4-VP16 Luc
O=[N+]([O-])c1ccc(N=Nc2ncc[nH]2)cc1,8.0*,-11,·,-9,6,-14,6.9*
Cn1c(-c2ccccc2)c(/C=N/NC(=O)c2cccnc2)c2ccccc21,12*,0,0,-1,1,6,2
COc1ccc(CCNC(=O)C(=O)NCC2OCCN2S(=O)(=O)c2ccc(OC)c(OC)c2)cc1OC (stereo not given),3,1,·,·,0,·,·
Oc1c(N=Nc2ccc(F)cc2)ccc2ccccc12,11*,3,·,-6,1,4,8.6*
Cc1ccc(-c2nnc(SCC(=O)Nc3ccc(OCc4ccccc4)cc3)n2-c2ccc(Cl)cc2)cc1,-1,·,·,·,·,·,·
CCOc1ccc(NC(=O)CSc2nccn2Cc2ccco2)cc1,11*,3,·,2,2,1,5
C[C@@H]1CN(c2ccc(N3CCN(C(=O)OC(C)(C)C)C[C@H]3C)cc2C#N)CCN1Cc1ccccc1,-2,·,·,3,·,·,·
COc1ccccc1NC(=O)OC1CC2CC1[C@H]1CCCCN1[C@H]2Cc1ccccc1 (stereo not given in full),-3,·,·,·,·,·,·
COc1ccc(C(=S)N2CCNCC2)cc1,-3,1,0,-1,-1,·,·
O=C(CSc1nnc(Cc2cccs2)n1-c1ccccc1)Nc1ccccc1-c1ccccc1,-4,·,·,·,·,·,·
COc1ccccc1/C=N/NC(=O)C(=O)Nc1ccccc1OC(F)(F)C(F)F,-1,4,0,-1,·,·,·
COC(=O)[C@]12C[C@H](CC(=O)NCCC(C)C)C(=O)N(CCC3=CCCCC3)C1=C[C@H](C(C)C)O[C@@H]2C1CC1,-3,·,·,·,·,·,·
CC(=O)NC(CC(=O)NC1CCCc2ccccc21)c1ccccc1 (stereo not given),8.0*,0,·,-7,0,-1,-1
Brc1ccc(Cn2c(-c3ccc(Br)o3)nc3ccccc32)o1,12*,3,0,-12,1,8.1*,2
Cn1c(=O)n(C)c2cc(CNC(=O)[C@H]3O[C@@H](n4cnc5c(N)ncnc54)[C@H](O)[C@@H]3O)ccc21,-1,·,·,8,·,·,·
COc1ccc2nc(NN=Cc3cccc(C)n3)cc(C)c2c1,4,·,·,-1,·,·,·
O=C(OCCN1CCN(C2CN(Cc3cn(Cc4ccccc4C(F)(F)F)nn3)S(=O)(=O)C2)CC1)c1cc2ccccc2o1 (stereo not given),2,·,·,·,·,·,·
Cc1nc(N(C)C)c2sc(=S)n(Cc3ccccc3)c2n1,8.8*,3,0,-8,-1,4,0
COc1ccc(OC)c(C2(O)CSC(=Nc3cccnc3)N2Cc2ccco2)c1 (stereo not given),-4,-2,1,-8,-1,·,·
O=C(Nc1nc2ccccc2s1)C1CCCO1 (stereo not given),11*,1,0,-5,1,11*,9.8*
CCOC(=O)[C@]12CCCC=C1N(Cc1ccccc1)C(=O)[C@H](CC(=O)NCCc1ccccc1OC)C2,-4,·,·,-7,·,·,·
Cc1ccc(-c2cc(-c3nnc(SCC(=O)N4c5ccccc5Sc5ccc(Cl)cc54)n3N)[nH]n2)cc1,-1,·,·,·,·,·,·
COc1ccc(-c2nc(-c3ccc(NC(=O)c4ccncc4)cc3)no2)cc1OC,·,-10,0,·,0,·,·
CC(C)C(C#CC1CC1)NCc1ccc2c(c1)OCO2 (stereo not given),3,·,·,·,·,·,·
CN(C)/N=C/C=C1\CCC/C(=C/c2cccs2)C1=O,8.3*,6,·,-7,10*,8,5.3*
Nc1ccc(S(=O)(=O)Nc2cnc3c(Cl)cccc3n2)cc1,9.1*,5,·,-7,·,31*,5

# Compound activity: PubChem BioAssay, several laboratories
